Results from the supplement of paper PMC10849652.
The full data set covers some 7,900 targets. This sample favours those with a hit. About 0.6% of all pairs of compound and target were hits.

compound: CS(=O)(=O)c1ccc(-c2cnc(N)c(C(=O)Nc3ccccc3)n2)cc1; test: log2 fold change, soluble protein after heating vs DMSO (PISA); higher = thermal stabilisation; K562 cells, 10 uM, 30 min; active = over 0.2 and 3.5 SD of the protein, either way, in both replicates (recomputed)
Method in brief: (§1)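 K562 cells at 2×10^6 cells/mL were exposed to 10 μM compound for 30 min, then aliquots were heated for 3 min across 48°C-58°C, pooled, and extracted in PBS containing 0.5% NP-40 at 4°C. The supernatant after 21,000xg for 90 min was taken as soluble protein and measured by TMTpro 16plex LC-MS/MS with channel sums equalised. Thermal stability is reported relative to control samples, with values from duplicates. Fold changes are given on a log2 scale.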

Sequence of UniProt Q92828 (Q92828 whole entry, looked up): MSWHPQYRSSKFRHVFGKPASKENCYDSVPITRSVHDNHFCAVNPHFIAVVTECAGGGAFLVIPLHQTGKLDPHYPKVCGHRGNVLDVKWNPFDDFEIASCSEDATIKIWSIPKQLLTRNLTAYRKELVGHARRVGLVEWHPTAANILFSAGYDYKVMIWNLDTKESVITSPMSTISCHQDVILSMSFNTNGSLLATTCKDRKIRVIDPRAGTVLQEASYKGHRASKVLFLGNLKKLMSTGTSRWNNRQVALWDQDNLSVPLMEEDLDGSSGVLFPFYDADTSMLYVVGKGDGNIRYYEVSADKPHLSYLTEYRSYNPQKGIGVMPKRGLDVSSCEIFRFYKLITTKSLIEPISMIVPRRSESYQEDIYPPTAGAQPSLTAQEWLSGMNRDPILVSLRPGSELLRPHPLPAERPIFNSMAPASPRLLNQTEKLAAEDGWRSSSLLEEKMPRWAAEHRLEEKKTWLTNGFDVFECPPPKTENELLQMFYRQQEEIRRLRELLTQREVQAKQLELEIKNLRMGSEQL
Sequence of UniProt P30281 (P30281 whole entry, looked up): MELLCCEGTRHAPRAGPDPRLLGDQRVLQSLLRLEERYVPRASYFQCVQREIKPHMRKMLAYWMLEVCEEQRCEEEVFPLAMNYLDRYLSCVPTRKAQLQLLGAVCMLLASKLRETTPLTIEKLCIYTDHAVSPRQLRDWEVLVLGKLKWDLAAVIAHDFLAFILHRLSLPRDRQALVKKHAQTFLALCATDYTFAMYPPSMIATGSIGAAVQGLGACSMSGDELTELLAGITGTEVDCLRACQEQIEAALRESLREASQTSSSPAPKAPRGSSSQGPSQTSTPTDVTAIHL
Sequence of UniProt O95273 (O95273 whole entry, looked up): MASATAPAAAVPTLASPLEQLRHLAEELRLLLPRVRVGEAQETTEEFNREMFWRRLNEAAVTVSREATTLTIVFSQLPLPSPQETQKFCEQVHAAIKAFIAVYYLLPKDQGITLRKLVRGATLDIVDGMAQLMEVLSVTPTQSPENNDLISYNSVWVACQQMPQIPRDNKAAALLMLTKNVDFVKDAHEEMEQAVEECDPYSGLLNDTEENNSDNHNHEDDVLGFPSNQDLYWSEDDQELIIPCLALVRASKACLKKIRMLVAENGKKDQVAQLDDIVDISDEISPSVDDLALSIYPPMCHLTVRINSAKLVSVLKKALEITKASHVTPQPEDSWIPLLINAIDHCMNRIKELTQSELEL
Sequence of UniProt Q9UBY8 (Q9UBY8 whole entry, looked up): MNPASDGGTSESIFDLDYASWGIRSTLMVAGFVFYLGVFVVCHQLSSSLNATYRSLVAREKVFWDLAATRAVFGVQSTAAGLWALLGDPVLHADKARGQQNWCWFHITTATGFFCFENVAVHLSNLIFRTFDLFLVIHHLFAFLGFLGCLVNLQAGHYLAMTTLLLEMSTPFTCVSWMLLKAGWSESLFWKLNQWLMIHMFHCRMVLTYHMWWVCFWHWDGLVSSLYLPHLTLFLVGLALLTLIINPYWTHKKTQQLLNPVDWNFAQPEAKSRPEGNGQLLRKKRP
Sequence of UniProt Q14194 (Q14194 whole entry, looked up): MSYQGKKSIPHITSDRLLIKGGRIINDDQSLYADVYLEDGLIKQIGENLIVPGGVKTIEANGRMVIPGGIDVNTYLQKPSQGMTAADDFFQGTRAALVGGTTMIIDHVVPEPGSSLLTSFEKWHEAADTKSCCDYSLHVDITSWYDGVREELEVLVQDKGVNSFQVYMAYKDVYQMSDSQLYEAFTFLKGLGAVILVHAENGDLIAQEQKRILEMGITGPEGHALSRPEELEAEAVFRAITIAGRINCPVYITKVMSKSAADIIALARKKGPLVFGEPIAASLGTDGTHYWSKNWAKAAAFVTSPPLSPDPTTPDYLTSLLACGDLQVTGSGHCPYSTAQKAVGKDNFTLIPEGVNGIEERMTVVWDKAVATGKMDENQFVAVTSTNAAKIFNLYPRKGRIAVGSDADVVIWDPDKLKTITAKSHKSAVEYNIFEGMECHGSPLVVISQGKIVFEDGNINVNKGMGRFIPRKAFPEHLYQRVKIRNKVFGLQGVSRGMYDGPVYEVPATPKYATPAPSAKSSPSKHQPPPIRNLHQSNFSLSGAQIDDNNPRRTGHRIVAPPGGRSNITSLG
Sequence of UniProt O60583 (O60583 whole entry, looked up): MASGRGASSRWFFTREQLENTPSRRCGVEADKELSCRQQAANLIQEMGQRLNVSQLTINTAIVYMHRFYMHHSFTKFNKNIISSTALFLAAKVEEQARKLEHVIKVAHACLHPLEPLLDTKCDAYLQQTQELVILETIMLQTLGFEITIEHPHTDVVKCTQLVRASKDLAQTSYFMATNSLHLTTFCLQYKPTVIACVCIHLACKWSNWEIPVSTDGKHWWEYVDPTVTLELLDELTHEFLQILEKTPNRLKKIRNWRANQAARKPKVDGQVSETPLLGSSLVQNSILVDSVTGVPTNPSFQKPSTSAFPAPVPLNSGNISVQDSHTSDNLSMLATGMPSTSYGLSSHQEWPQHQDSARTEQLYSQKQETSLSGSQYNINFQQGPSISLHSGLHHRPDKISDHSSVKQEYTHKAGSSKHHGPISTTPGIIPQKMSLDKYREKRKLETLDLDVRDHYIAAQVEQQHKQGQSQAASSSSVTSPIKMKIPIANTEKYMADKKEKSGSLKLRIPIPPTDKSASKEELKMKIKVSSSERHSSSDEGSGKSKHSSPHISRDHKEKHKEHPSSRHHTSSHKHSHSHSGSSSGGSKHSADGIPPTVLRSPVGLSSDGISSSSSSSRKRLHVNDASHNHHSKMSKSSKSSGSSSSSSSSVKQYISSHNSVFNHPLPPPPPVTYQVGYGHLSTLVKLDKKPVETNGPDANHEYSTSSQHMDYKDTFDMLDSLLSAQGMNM
Sequence of UniProt Q13286 (Q13286 whole entry, looked up): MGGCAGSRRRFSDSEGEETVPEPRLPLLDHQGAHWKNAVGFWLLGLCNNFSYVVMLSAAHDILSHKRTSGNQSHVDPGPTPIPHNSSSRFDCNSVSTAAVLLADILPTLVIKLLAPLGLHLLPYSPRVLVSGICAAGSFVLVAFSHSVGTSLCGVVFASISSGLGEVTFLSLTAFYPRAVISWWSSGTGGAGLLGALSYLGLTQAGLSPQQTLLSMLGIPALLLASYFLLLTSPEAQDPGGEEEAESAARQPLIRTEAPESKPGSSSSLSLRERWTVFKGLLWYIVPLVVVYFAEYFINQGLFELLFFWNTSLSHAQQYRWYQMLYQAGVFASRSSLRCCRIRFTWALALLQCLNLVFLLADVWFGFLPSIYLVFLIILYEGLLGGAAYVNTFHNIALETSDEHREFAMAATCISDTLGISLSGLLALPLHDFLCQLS
Sequence of UniProt P30305 (P30305 whole entry, looked up): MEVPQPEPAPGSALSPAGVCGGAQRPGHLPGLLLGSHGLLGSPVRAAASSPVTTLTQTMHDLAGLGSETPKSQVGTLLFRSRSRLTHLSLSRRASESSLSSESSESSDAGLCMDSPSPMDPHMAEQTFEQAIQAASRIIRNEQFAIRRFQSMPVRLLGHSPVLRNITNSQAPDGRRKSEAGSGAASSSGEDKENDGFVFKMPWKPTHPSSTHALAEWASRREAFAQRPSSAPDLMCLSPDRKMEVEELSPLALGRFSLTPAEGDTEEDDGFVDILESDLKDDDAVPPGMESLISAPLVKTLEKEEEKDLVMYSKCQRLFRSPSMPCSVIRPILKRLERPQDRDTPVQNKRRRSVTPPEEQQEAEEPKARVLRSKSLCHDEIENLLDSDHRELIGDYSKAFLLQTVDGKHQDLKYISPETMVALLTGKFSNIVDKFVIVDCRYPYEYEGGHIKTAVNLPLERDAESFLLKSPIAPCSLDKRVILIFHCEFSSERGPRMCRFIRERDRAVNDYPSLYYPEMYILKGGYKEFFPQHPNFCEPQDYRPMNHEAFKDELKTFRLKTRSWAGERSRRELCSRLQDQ
Sequence of UniProt Q14677 (Q14677 whole entry, looked up): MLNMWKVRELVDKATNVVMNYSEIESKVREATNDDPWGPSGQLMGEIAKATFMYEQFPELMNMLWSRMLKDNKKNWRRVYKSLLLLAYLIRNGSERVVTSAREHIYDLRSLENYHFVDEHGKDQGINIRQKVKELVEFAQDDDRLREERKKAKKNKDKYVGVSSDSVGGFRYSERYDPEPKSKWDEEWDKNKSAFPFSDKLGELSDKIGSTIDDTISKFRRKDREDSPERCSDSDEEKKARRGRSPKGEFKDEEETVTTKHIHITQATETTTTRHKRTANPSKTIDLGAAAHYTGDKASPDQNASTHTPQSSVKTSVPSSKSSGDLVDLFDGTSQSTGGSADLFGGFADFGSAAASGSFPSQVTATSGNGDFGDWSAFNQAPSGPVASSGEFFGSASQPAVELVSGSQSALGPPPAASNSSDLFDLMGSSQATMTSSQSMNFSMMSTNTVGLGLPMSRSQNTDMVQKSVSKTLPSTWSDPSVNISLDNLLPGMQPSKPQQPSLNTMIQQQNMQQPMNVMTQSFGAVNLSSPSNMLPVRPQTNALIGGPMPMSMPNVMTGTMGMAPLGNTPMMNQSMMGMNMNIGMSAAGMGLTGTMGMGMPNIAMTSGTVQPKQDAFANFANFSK
Sequence of UniProt O75956 (O75956 whole entry, looked up): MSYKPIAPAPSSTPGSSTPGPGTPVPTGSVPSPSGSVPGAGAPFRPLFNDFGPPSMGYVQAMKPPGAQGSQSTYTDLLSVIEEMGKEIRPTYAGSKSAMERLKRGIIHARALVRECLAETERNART
Sequence of UniProt P51911 (P51911 whole entry, looked up): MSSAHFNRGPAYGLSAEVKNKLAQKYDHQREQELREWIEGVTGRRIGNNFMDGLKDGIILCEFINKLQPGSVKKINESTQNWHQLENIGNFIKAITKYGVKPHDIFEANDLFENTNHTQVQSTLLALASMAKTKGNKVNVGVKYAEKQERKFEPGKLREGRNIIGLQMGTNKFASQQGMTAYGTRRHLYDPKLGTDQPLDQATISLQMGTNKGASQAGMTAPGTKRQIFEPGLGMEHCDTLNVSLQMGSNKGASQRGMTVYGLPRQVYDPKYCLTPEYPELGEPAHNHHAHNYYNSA
Sequence of UniProt A8MTT3 (A8MTT3 whole entry, looked up): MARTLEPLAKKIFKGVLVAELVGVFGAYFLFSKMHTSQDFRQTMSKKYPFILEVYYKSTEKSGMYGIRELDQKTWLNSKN

Target	log2 fold change
CCNDBP1 (UniProt O95273)	0.016 (inactive)
CORO2A (UniProt Q92828)	-0.085 (inactive)
CD68 (UniProt P34810)	-0.016 (inactive)
CRMP1 isoform 2 (UniProt Q14194)	0.024 (inactive)
CNN1 (UniProt P51911)	-0.052 (inactive)
COMMD3-BMI1 (UniProt R4GMX3)	0.074 (inactive)
CLN8 (UniProt Q9UBY8)	-0.006 (inactive)
CLPTM1L (UniProt G5E9Z2)	-0.317 (inactive)
CRTC3 (UniProt Q6UUV7)	-0.004 (inactive)
CDC25B isoform 4 (UniProt P30305)	-0.104 (inactive)
CCNT2 (UniProt O60583)	-0.226 (inactive)

compound: C[C@@H](Oc1cc(-c2cnn(C3CCNCC3)c2)cnc1N)c1c(Cl)ccc(F)c1Cl [crizotinib]; test: as above
Method in brief: as §1

Target	log2 fold change
CARD9 (UniProt Q9H257)	-0.023 (inactive)
CLN3 (UniProt Q13286)	-0.327 (inactive)
CLASP2 (UniProt O75122)	-0.21 (inactive)
CCDC82 (UniProt Q8N4S0)	0.148 (inactive)
CEBPZOS (UniProt A8MTT3)	0.26 (active)
CREB3L2 (UniProt Q70SY1)	0.098 (inactive)
CEMIP2 (UniProt Q9UHN6)	0.075 (inactive)
CLCN5 isoform 2 (UniProt P51795)	-0.321 (inactive)
CNOT4 isoform 9 (UniProt O95628)	-0.094 (inactive)
CDK2AP2 (UniProt O75956)	0.213 (inactive)
CLINT1 (UniProt Q14677)	0.166 (inactive)

compound: C[C@@H]1COCCN1C2=NC(=NC(=C2)C3(CC3)S(=O)(=O)C)C4=C5C=CNC5=CC=C4; test: as above
Method in brief: as §1

Target	log2 fold change
CLN3 (UniProt Q13286)	0.066 (inactive)
CCDC82 (UniProt Q8N4S0)	-0.174 (inactive)
CNN1 (UniProt P51911)	0.045 (inactive)
CNRIP1 (UniProt Q96F85)	0.209 (inactive)
COMMD3-BMI1 (UniProt R4GMX3)	-0.031 (inactive)
CREB3L2 (UniProt Q70SY1)	-0.076 (inactive)
CEMIP2 (UniProt Q9UHN6)	0.023 (inactive)
CCND3 (UniProt P30281)	-0.271 (inactive)
CCDC187, A0A1W2PQX5	-0.042 (inactive)
CLPTM1L (UniProt G5E9Z2)	0.073 (inactive)
CDK2AP2 (UniProt O75956)	0.173 (inactive)
CA1 (UniProt E5RIF9)	-0.134 (inactive)
C5orf30 (UniProt Q96GV9)	0.352 (inactive)
CASP7 isoform 3 (UniProt P55210)	0.3 (inactive)
CFAP47 (UniProt Q6ZTR5)	0.099 (inactive)
CRTC3 (UniProt Q6UUV7)	0.177 (inactive)
CDC25B isoform 4 (UniProt P30305)	-0.216 (inactive)
CCNT2 (UniProt O60583)	-0.148 (inactive)

compound: C[C@H](C1=CC=C(C=C1)C(=O)NC2=C3C=CNC3=NC=C2)N; test: as above
Method in brief: as §1

Target	log2 fold change
CCNDBP1 (UniProt O95273)	0.06 (inactive)
CORO2A (UniProt Q92828)	0.101 (inactive)
CLN3 (UniProt Q13286)	0.071 (inactive)
CLASP2 (UniProt O75122)	0.155 (inactive)
CRMP1 isoform 2 (UniProt Q14194)	0.08 (inactive)
CCDC82 (UniProt Q8N4S0)	0.015 (inactive)
CNN1 (UniProt P51911)	-0.121 (inactive)
COMMD3-BMI1 (UniProt R4GMX3)	0.019 (inactive)
CREB3L2 (UniProt Q70SY1)	-0.26 (inactive)
CEMIP2 (UniProt Q9UHN6)	0.03 (inactive)
CLN8 (UniProt Q9UBY8)	0.161 (inactive)
CCND3 (UniProt P30281)	0.096 (inactive)
CLCN5 isoform 2 (UniProt P51795)	-0.123 (inactive)
CNOT4 isoform 9 (UniProt O95628)	0.484 (active)
CLPTM1L (UniProt G5E9Z2)	0.067 (inactive)
CDK2AP2 (UniProt O75956)	-0.015 (inactive)
CLINT1 (UniProt Q14677)	0.005 (inactive)
CRTC3 (UniProt Q6UUV7)	0.071 (inactive)
CPNE5 (UniProt Q9HCH3)	0.148 (inactive)
CDC25B isoform 4 (UniProt P30305)	-0.057 (inactive)

compound: C[C@H](Nc1ncnc2nc[nH]c12)c1cc2cccc(Cl)c2c(=O)n1-c1ccccc1 [duvelisib]; test: as above
Method in brief: as §1

Target	log2 fold change
CCNDBP1 (UniProt O95273)	0.016 (inactive)
CORO2A (UniProt Q92828)	0.061 (inactive)
CLN3 (UniProt Q13286)	0.096 (inactive)
CRMP1 isoform 2 (UniProt Q14194)	0.208 (inactive)
CCDC82 (UniProt Q8N4S0)	-0.223 (inactive)
CEBPZOS (UniProt A8MTT3)	0.055 (inactive)
CEMIP2 (UniProt Q9UHN6)	0.037 (inactive)
CLN8 (UniProt Q9UBY8)	0.049 (inactive)
CCND3 (UniProt P30281)	0.014 (inactive)
CKS2 (UniProt P33552)	0.01 (inactive)
CLCN5 isoform 2 (UniProt P51795)	0.188 (inactive)
CNOT4 isoform 9 (UniProt O95628)	-0.076 (inactive)
CA1 (UniProt E5RIF9)	0.055 (inactive)
CLINT1 (UniProt Q14677)	-0.08 (inactive)
CASP7 isoform 3 (UniProt P55210)	-0.024 (inactive)
CFAP47 (UniProt Q6ZTR5)	-0.027 (inactive)
CASK (UniProt O14936)	0.049 (inactive)
CCNT2 (UniProt O60583)	-0.107 (inactive)
